The text below walks through data of PubChem BioAssay (NCATS).

Assay [1] can be described thus: NFAT Signaling Pathway (AID 444; active means well fitted curve in either direction with a large enough effect, not every such curve was filed as active;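 further: carbachol stimulus at about its EC50 of 1 µM final; on the % scale 0 is the no-effect control and ±100 the full control effect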). The following applies: Jurkat NFAT-bla M1, carbachol, beta-lactamase ratio, 5 h; at 7.69 µM (top of the series) unless noted. The procedure, abridged: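 Read-out: CCF4 FRET ratio (460 nm/530 nm) after 1 h RT dye loading, used for %activity and AC50 from titration series. Cells: Jurkat NFAT-β-lactamase/M1 line, treated with compound plus 1 uM carbachol for 5 h, 37 °C.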

The target in assay [2] is Mitogen-activated protein kinase 10 (Mus musculus) (UniProt Q61831). Nature of the assay: JNK3 AlphaScreen Assay (AID 530; active means well fitted curve in either direction with a large enough effect, not every such curve was filed as active;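 further: kinase came from lysate of stimulated human HepG2 cells; signal reports phosphorylation of biotinylated GST-cJun 1-79 at Ser73 with 10 µM ATP; on the % scale 0 is the no-effect control and ±100 the full control effect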). A digest of the protocol: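 Kinase buffer: 20 mM Tris-HCl pH 7.6, 10 mM MgCl2, 1 mM DTT, 0.1 mM Na3VO4, 0.01% Tween-20; ATP 10 uM. Substrate biotin-GST-cJun(1-79), enzyme from activated HepG2 lysates. Detection by Ser73 phospho-antibody AlphaScreen.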
(In general: Bead proximity is the source of the signal in Alpha formats.)

Assay [3] can be described thus: qHTS Assay for Identification of Small Molecule Antagonists for NFkB Signaling Pathway (AID 895; active means well fitted inhibition curve with a large enough effect in the signal ratio, with a control signal flat, not every such curve was filed as active; the % refers to the signal ratio; further: potency means the concentration at half of the fitted maximal effect). The procedure, abridged:
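Beta-lactamase reporter read-out (460 and 530 nm emission ratio, 405 nm excitation, 2 hrs substrate loading RT) after 5 hr stimulation with 10 pM TNF alpha in compound-treated NFkB-bla ME-180 cells in low-serum medium.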

Assay [4] in a line: qHTS Assay for Identification of Small Molecule Agonists for Thrombopoietin (TPO) Signaling Pathway (AID 917). Further: on the % scale 0 is the no-effect control and ±100 the full control effect. A digest of the protocol:
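Quantitative HTS for pathway activators: compounds were pin-transferred onto IL-3-starved Ba/F3 cells expressing human TPO receptor, TPO was added at its EC50 (26 pM final), and after 24 hrs at 37 C reporter luciferase was measured.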

Assay [5] addresses Muscarinic acetylcholine receptor M1 (Rattus norvegicus) (UniProt P08482). Nature of the assay: qHTS Assay for Antagonists of Acetylcholine Muscarinic M1 Receptor: Kinetic Measurement of Intracellular Calcium Response (AID 943). Further: nearly all actives have a fitted effect of over 75% in size. Further: potency means the concentration at half of the fitted maximal effect.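 On activity change, negative = inhibition: Fluo-4 calcium signal as peak divided by basal fluorescence over 4 min.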 The procedure, abridged:
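Quantitative HTS in CHO-M1 (rat receptor) cells: 10 min compound exposure ahead of 100 nM carbachol, Fluo-4 fluorescence followed 4 min, value expressed as peak-to-basal ratio.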

The target is the same in assay [6]. Nature of the assay: qHTS Assay for Antagonists of Acetylcholine Muscarinic M1 Receptor: Measurement of IP-One Response (AID 944). Further: nearly all actives have a fitted effect of over 75% in size. Further: potency means the concentration at half of the fitted maximal effect. A digest of the protocol: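 Antagonism was measured as loss of carbachol-driven (EC80) IP1 accumulation in CHO cells carrying rat M1, using a homogeneous IP-One TR-FRET kit read at 620 and 665 nm.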
(In general: qHTS replaces the single test concentration by a dilution series.)

The target of assay [7] is Voltage-gated inwardly rectifying potassium channel KCNH2 (Homo sapiens) (UniProt Q12809). Nature of the assay: qHTS Assay for Small Molecule Inhibitors of the Human hERG Channel Activity (AID 588834).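 Further: U2OS cells transduced with hERG by BacMam; top concentration of the series differs between compounds; on the % scale 0 is the no-effect control and ±100 the full control effect; lower thallium flux fluorescence means stronger hERG block; nearly all actives have a fitted effect of over 50% in size.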 The procedure, abridged: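 Cells were infected with hERG-BacMam virus for 4 hrs at room temperature, grown overnight, then seeded at 2000/well. After dye loading and roughly 10 min compound treatment, thallium influx was triggered and fluorescence recorded.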

For assay [8], the target named is Ferritin light chain (Equus caballus) (UniProt P02791). Nature of the assay: qHTS Validation Assay for Identification of Novel General Anesthetics (AID 2323). Further: on the % scale 0 is the no-effect control and ±100 the full control effect. The procedure, abridged:
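Apoferritin from horse spleen (10 uM) was mixed with 1-aminoanthracene at 50% saturation in PBS, then compounds were added. After 10 min at room temperature, fluorescence was read (ex 380 nm, em 535 nm) and normalized to free-probe and complex controls.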

The subject of assay [9] is ATS95. Nature of the assay: qHTS profiling for inhibitors of Plasmodium falciparum proliferation (AID 504749). Further: nearly all actives have a fitted effect of over 60% in size. Further: potency means the concentration at half of the fitted maximal effect. The following applies: P. falciparum in erythrocytes, SYBR Green DNA, 72 h; series mostly up to 28.7 µM. A digest of the protocol:
(§1)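 In a 72 h erythrocytic culture (37 C, humidified, 5% CO2) at 2.5% hematocrit and 0.3% starting parasitemia, compounds were tested; SYBR Green I in detergent lysis buffer stained parasite DNA overnight.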

Assay [10] deals with C2A. Described as above. The following applies: P. falciparum in erythrocytes, SYBR Green DNA, 72 h; series mostly up to 28.7 µM. A digest of the protocol: as §1
The subject of assay [11] is CP217. The assay is described as above. As to conditions: P. falciparum in erythrocytes, SYBR Green DNA, 72 h; series mostly up to 28.7 µM. A digest of the protocol: as §1
Assay [12] concerns CP237. The description is as above. As to conditions: P. falciparum in erythrocytes, SYBR Green DNA, 72 h; series mostly up to 28.7 µM. The procedure, abridged: as §1
Assay [13] deals with CP252. The description is as above. The following applies: P. falciparum in erythrocytes, SYBR Green DNA, 72 h; series mostly up to 28.7 µM. A digest of the protocol:
as §1

The subject of assay [14] is CP286. Described as above. The following applies: P. falciparum in erythrocytes, SYBR Green DNA, 72 h; series mostly up to 28.7 µM. The procedure, abridged: as §1
In assay [15] the test system is ECU. Described as above. The following applies: P. falciparum in erythrocytes, SYBR Green DNA, 72 h; series mostly up to 28.7 µM. The procedure, abridged:
as §1

In assay [16] the test system is SC27B. The description is as above. As to conditions: P. falciparum in erythrocytes, SYBR Green DNA, 72 h; series mostly up to 28.7 µM. A digest of the protocol:
as §1

Assay [17] relates to TAB165. The description is as above. As to conditions: P. falciparum in erythrocytes, SYBR Green DNA, 72 h; series mostly up to 28.7 µM. The procedure, abridged: as §1
In assay [18] the target is ATP-dependent 6-phosphofructokinase (Trypanosoma brucei brucei) (UniProt O15648). Nature of the assay: qHTS Assay to Find Inhibitors of T. brucei phosphofructokinase: hit validation (AID 492961). A digest of the protocol: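 In this biochemical qHTS validation, titrated compounds were tested against 1.25 nM PFK with 0.1 mM ATP and 0.5 mM F6P. Percent activity came from controls lacking or containing enzyme.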

The target of assay [19] is 3',5'-cyclic-AMP phosphodiesterase 4B (Homo sapiens) (UniProt Q07343). Nature of the assay: qHTS Assay for Inhibitors of PDE-IV (AID 607; active means well fitted activation curve with a large enough effect in the main read-out, with a control signal flat, not every such curve was filed as active; further: % of control where 0% means no effect). A digest of the protocol: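 Live HEK293 cells with a modified cyclic nucleotide-gated (CNG) channel report intracellular cAMP via membrane-potential dye fluorescence (ex 535/em 590 nm). Endogenous PDE-IV was targeted. Compounds were tested at up to 22.9 uM final; RO 20-1724 100 uM served as control.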

Structures are written as SMILES. Records with an inconclusive call do not appear. A number with no mark means an inactive call. The source made the active and inactive calls. Unless noted, the call rests on the fitted dose curve; in most records, active means well fitted curve in the direction sought with a large enough effect; inconclusive means small, poorly fitted or top-dose-only effect, or another doubt; inactive means no such curve, though single readings can be large; an effect the other way counts as inactive or inconclusive.

Muscarinic acetylcholine receptor M1 (Rattus norvegicus), sequence (P08482 whole entry, looked up): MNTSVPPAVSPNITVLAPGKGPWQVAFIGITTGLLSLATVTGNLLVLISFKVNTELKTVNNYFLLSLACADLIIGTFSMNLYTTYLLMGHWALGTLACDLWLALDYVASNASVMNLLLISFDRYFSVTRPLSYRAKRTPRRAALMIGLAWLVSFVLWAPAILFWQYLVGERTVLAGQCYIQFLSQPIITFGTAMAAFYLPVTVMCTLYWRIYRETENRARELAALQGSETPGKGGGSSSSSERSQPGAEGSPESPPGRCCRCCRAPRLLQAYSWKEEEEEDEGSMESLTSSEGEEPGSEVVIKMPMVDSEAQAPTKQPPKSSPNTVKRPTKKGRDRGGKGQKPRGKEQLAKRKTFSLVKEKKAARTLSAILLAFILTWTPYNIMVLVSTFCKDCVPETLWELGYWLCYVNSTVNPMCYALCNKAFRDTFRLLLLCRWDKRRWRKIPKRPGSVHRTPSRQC
ATP-dependent 6-phosphofructokinase (Trypanosoma brucei brucei), sequence (O15648 whole entry, looked up): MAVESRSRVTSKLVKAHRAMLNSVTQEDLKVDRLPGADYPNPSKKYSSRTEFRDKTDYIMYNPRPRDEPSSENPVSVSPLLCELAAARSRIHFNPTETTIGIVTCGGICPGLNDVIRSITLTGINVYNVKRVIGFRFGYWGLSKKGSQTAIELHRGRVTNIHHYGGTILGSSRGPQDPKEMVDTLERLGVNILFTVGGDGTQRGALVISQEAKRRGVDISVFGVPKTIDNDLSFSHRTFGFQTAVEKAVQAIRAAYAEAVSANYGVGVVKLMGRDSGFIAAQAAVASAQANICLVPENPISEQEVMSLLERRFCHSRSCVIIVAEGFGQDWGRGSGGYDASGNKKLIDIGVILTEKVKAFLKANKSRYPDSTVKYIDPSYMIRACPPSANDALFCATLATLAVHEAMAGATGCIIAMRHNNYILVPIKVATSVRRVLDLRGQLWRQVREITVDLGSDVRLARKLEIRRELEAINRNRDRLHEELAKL
3',5'-cyclic-AMP phosphodiesterase 4B (Homo sapiens), sequence (Q07343 whole entry, looked up): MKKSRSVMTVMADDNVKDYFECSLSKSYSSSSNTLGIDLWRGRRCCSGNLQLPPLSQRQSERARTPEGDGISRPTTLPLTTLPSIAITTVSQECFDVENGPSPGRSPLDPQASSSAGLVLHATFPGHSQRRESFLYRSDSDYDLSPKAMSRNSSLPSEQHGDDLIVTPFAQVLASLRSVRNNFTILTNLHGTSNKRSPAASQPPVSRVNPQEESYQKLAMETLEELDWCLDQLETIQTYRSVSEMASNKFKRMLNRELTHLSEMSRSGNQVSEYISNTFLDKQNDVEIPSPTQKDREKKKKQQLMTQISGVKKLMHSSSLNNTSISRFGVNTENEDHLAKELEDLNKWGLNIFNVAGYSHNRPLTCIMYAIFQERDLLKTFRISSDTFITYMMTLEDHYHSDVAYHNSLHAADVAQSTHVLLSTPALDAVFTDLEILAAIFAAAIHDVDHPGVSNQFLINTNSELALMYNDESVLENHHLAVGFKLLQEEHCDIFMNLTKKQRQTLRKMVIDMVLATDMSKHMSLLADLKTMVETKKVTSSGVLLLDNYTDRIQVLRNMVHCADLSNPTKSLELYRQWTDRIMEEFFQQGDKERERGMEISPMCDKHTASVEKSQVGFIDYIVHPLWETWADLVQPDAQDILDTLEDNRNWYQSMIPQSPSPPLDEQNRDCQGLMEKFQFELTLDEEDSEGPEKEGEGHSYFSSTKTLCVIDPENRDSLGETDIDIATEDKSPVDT
Ferritin light chain (Equus caballus), sequence (P02791 2-175 limits assumed): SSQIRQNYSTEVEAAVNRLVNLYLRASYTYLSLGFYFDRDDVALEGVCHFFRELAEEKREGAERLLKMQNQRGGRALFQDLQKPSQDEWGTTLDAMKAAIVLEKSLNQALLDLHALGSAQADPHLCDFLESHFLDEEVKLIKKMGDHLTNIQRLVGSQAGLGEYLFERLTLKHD
Voltage-gated inwardly rectifying potassium channel KCNH2 (Homo sapiens), sequence (Q12809 whole entry, looked up): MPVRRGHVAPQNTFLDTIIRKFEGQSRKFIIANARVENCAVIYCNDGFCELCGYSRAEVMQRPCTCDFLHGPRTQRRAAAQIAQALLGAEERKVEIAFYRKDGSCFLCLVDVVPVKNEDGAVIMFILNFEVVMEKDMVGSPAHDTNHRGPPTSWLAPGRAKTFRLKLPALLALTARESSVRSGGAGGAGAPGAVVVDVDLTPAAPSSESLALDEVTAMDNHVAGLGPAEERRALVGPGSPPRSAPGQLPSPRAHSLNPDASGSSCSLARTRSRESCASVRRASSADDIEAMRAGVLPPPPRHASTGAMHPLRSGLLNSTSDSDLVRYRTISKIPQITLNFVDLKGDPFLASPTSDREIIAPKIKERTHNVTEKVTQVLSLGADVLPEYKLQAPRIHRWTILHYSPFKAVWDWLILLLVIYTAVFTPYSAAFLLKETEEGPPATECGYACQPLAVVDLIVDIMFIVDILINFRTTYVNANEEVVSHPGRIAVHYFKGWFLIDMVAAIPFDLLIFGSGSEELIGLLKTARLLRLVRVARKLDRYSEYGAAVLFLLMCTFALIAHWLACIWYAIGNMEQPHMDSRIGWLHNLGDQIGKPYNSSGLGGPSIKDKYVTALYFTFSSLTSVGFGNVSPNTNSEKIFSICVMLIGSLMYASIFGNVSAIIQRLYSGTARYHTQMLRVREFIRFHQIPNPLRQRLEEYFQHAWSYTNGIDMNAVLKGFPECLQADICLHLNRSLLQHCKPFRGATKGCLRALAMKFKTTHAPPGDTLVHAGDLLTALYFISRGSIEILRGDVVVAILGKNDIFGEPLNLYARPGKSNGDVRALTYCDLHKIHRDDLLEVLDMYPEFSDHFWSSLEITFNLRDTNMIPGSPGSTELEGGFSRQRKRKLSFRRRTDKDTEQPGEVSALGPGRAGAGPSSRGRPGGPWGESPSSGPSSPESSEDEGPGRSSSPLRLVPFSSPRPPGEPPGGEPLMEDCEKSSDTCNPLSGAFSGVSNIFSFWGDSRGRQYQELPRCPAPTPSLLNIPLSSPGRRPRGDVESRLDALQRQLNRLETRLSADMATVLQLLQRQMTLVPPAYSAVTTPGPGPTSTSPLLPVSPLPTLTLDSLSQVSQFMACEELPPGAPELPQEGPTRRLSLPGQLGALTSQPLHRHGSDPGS

`COC(=O)c1c(-c2cc(OC)c(OC)c(OC)c2)c2ccc(OCc3ccccn3)cc2c(=O)n1-c1ccc(N)cc1`: the activity change, negative = inhibition in assay [1] is 10.6% [at 38 µM]. The compound was classed as inactive in assay [2] and in assay [4]. Also, the Potency in [3] was 3.16 µM (active). For the same compound, the Potency entry in assay [5] and in [6] was “inactive” in each case.
Take `C[C@H](Cc1ccccc1)Nc1ncnc2c1ncn2[C@@H]1O[C@H](CO)[C@H](O)[C@H]1O`: the Potency entry in [7] is “inactive”.
Regarding `CN1C[C@H](C(=O)N[C@]2(C)O[C@@]3(O)C4CCCN4C(=O)[C@H](Cc4ccccc4)N3C2=O)C[C@@H]2c3cccc4[nH]cc(c34)C[C@H]21` (some centres not stated), the compound was classed as inactive in [8]. The Potency is 7.08 µM (active) in [9]; 8.91 µM (active) in assay [10]; 6.31 µM (active) in assay [11]; 1 µM (active) in assay [12]; 6.31 µM (active) in assay [13]; 3.98 µM (active) in assay [14]. Further, the Potency in [15] was 1.12 µM (active); in assay [16], 2.24 µM (active); in assay [17] it was 1.41 µM (active).
`COc1ccc(CCNC[C@@H](O)c2ccc(O)cc2)cc1OC`: in assay [18], the result was inactive. Further, the Potency entry in [9], in assay [10], in assay [11], in assay [12], in assay [13] and in assay [14] was “inactive” each time. Besides, the Potency entry in assay [15], in assay [16] and in [17] was “inactive” throughout.
Take `NC(=S)c1ccc[n+]([C@@H]2O[C@@H](COP(=O)([O-])OP(=O)(O)OC[C@H]3O[C@@H](n4cnc5c(N)ncnc54)[C@H](OP(=O)(O)O)[C@H]3O)C(O)C2O)c1` (some centres not stated): the outcome in assay [8] was inactive.
Regarding `CCCC(=O)NCCc1c2n(c3ccc(OC)cc13)Cc1ccccc1-2`, in assay [1], the activity change, negative = inhibition is -10.2% [at 38 µM]. Also, the call in assay [2] and in assay [4] was inactive. Moreover, the Potency entry in assay [19], in assay [5] and in [6] was “inactive” throughout.
In the case of `CCSC(N)=Nc1ccc(C(F)(F)F)cc1`, the activity change, negative = inhibition in assay [1] was 0.554% [at 38 µM]. Moreover, the call in [2] and in assay [4] was inactive. The Potency result in assay [19] and in [7] was “inactive” in each case.
With `N[C@H](Cc1ccc(O)c(O)c1)C(=O)O`, the Potency result in assay [7], in assay [9], in [10], in assay [11], in assay [12] and in [13] was “inactive” throughout. The Potency result in assay [14], in assay [15], in assay [16] and in [17] was “inactive” throughout.
Consider `Nc1ncnc2c1ncn2[C@@H]1O[C@H](CO)[C@H](O)[C@H]1O`, for which the result in assay [8] was inactive.
In the case of `CC(=O)NCCc1ccc(O)c(O)c1`, the activity change, negative = inhibition in assay [1] was 11.3% [at 38 µM]. Also, the Potency entry in assay [19], in [3], in assay [5] and in [7] was “inactive” each time. Further, the call in assay [4] and in [8] was inactive.
In the case of `CC(C)C[C@H]1C(=O)N2CCCC2[C@]2(O)O[C@](NC(=O)[C@@H]3C=C4c5cccc6[nH]c(Br)c(c56)C[C@H]4N(C)C3)(C(C)C)C(=O)N12` (some centres not stated), the outcome in [18] was inactive. Besides, the Potency in assay [9] was 5.01 µM (active); in assay [10] it was 11.2 µM (active); in assay [11], 7.08 µM (active); in assay [12] it was 2 µM (active); in assay [13], 7.08 µM (active); in assay [14], 3.55 µM (active). In addition, the Potency is 3.55 µM (active) in [15], 6.31 µM (active) in [16] and 2.82 µM (active) in assay [17].
Take `NC(=NCCC[C@H](N)C(=O)O)NO`: the activity change, negative = inhibition in assay [1] is 10.4% [at 38 µM]. In addition, the call in [2] and in assay [4] was inactive. The Potency result in assay [19] and in assay [6] was “inactive” each time. In addition, in assay [3], the Potency was 0.398 µM (active).
`NCCCCNS(=O)(=O)c1cccc2c(Cl)cccc12`: the activity change, negative = inhibition in assay [1] is -12.9% [at 38 µM]. The Potency is 14.1 µM (active) in assay [5] and 17.8 µM (active) in [6].
As for `CC(N)=NCCCC(N)C(=O)O` (configuration not stated), the Potency entry in assay [7] was “inactive”.
For `CC(C)CN(C)c1nc(N)c(C(=O)N=C(N)N)nc1Cl`, the activity change, negative = inhibition in assay [1] is -14% [at 38 µM]. Moreover, in [2], the call was inactive. Besides, the Potency result in assay [19], in assay [3] and in assay [6] was “inactive” throughout.
As to `COc1cc2c(cc1OC)C(c1ccccc1)CN(C)CC2` (configuration not stated), the call in [18] was inactive. Further, the Potency result in assay [9], in assay [10], in assay [11], in [13], in [14] and in assay [15] was “inactive” in each case. The Potency result in assay [16] and in [17] was “inactive” each time. Further, the Potency in assay [12] is 6.31 µM (active).
